This is part of a sample that, as a whole, favours compounds with a hit. Of some 83,000 tested, about 20% had one in any assay.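 The endpoint reported here, percent growth, reads 100 for growth as untreated, 0 for no net growth and -100 for all cells dead.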 Unmarked numbers belong to inactive results. Activity calls are given as the source filed them. Rule for the calls: active = growth percent below 10; inactive = the rest.
What was measured:
Test in all cases: NCI-60 one-dose screen, 48 h (100 = growth as untreated, 0 = no growth, -100 = all killed)
Conditions in all cases: 10 µM unless noted
NCI-H23 lung = tested on: NCI-H23 lung
NCI-H226 lung = tested on: NCI-H226 lung
NCI-H322M lung = tested on: NCI-H322M lung
HOP-62 NSCLC = tested on: HOP-62 NSCLC
NCI-H460 lung = tested on: NCI-H460 lung
HOP-92 NSCLC = tested on: HOP-92 NSCLC
NCI-H522 lung = tested on: NCI-H522 lung
A549/ATCC NSCLC = tested on: A549/ATCC NSCLC
786-0 renal = tested on: 786-0 renal
COLO 205 colon = tested on: COLO 205 colon
DU-145 prostate = tested on: DU-145 prostate
K-562 leukemia = tested on: K-562 leukemia
MALME-3M melanoma = tested on: MALME-3M melanoma
MDA-MB-231 breast = tested on: MDA-MB-231 breast
RXF 393 renal = tested on: RXF 393 renal
SF-268 CNS = tested on: SF-268 CNS
SF-295 CNS = tested on: SF-295 CNS
SF-539 CNS = tested on: SF-539 CNS
UACC-257 melanoma = tested on: UACC-257 melanoma
M14 melanoma = tested on: M14 melanoma

Row | Structure (SMILES) | growth (NCI-H23 lung) | growth (NCI-H226 lung) | growth (NCI-H322M lung) | growth (HOP-62 NSCLC) | growth (NCI-H460 lung) | growth (HOP-92 NSCLC) | growth (NCI-H522 lung) | growth (A549/ATCC NSCLC) | growth (786-0 renal) | growth (COLO 205 colon) | growth (DU-145 prostate) | growth (K-562 leukemia) | growth (MALME-3M melanoma) | growth (MDA-MB-231 breast) | growth (RXF 393 renal) | growth (SF-268 CNS) | growth (SF-295 CNS) | growth (SF-539 CNS) | growth (UACC-257 melanoma) | growth (M14 melanoma)
1 | COc1ccc(C(=S)N2CCN(c3cccc(Cl)c3)CC2)cc1 | 101% | 113% | 98.3% | 98.5% | 96.7% | 94.6% | 108% | 91.7% | 97.1% | 141% | 121% | 119% | 138% | 101% | 160% | 102% | 111% | 92.2% | -2.46% (active) | 101%
2 | Cn1ccnc1C(=O)/C=C/c1ccccc1 | 33.1% | 50.7% | 10.4% | -54.9% (active) | -17.9% (active) | -9.57% (active) | -67.4% (active) | 33.7% | -35.6% (active) | 23% | -54.5% (active) | 8.07% (active) | 62.9% | 34.7% | 12.9% | 23.3% | 20.5% | -38% (active) | 51.8% | -1.9% (active)
3 | C=C(C)[C@@H]1CC[C@]2(C(N)=O)CC[C@]3(C)[C@H](CC[C@@H]4[C@@]5(C)C/C(=C/c6ccco6)C(=O)C(C)(C)[C@@H]5CC[C@]43C)[C@@H]12 | 98% | 95.8% | 98.9% | 98.5% | 96% | 103% | 78.8% | 86.6% | 95.3% | 113% | 92.6% | 80.1% | 87% | 94.5% | 94.2% | 90.9% | 90.2% | 98.6% | 97.8% | 85.1%
4 | COc1ccc(/C=C2\Oc3cc(OCCCCN4CCCC4)ccc3C2=O)cc1 | 83.3% | 94.5% | 98.6% | 91.7% | 1.37% (active) | 73.7% | 91.9% | 79.3% | 85.2% | 86.4% | 95% | -40.3% (active) | 110% | 91.3% | 74.5% | 87.9% | 83.5% | 42.4% | 96.9% | 86.2%
5 | O=S(=O)(Nc1ccc(OC(F)F)cc1)c1ccc(-c2cnc(C3CC3)o2)cc1 | 73.4% | 74.1% | 95.7% | 66.6% | 79.1% | 59.3% | 43% | 60.4% | 84% | 97.2% | 90.5% | 19.8% | 76.5% | 70.2% | 81.9% | 75.4% | 53.3% | 79.2% | 75% | 50.9%
6 | NC(=O)c1cc(Br)ccc1NC(=O)/C=C/c1ccccc1 | 62% | 66.9% | 76.1% | 99% | 17.1% | 57% | -24.9% (active) | 33.2% | 65.7% | -4.22% (active) | -5.67% (active) | 15% | 96.5% | 45.3% | 39.3% | 43.5% | 51.3% | 9.78% (active) | 49.1% | 28.3%
7 | O=[N+]([O-])c1cnc(N2CCN(CC3CC3)CC2)nc1N1CCN(CC2CC2)CC1 | 95.4% | 81.3% | 88.8% | 108% | 102% | 74% | 93.9% | 104% | 94.8% | 97.1% | 101% | 102% | 97.7% | 99.9% | 73.1% | 87.7% | 99.5% | 90.8% | 108% | 98.2%
8 | Cc1ccccc1COc1ccc(-c2onc(C)c2-c2ccc(Cl)cc2)cc1 | 73.8% | 57.2% | 97.6% | 51.6% | 54.7% | 72.6% | 25.5% | 49.3% | 75.5% | 71% | 77.4% | 14.4% | 59.8% | 90.8% | 70.2% | 75.6% | 49.4% | 63.5% | 70.9% | 32.2%
9 | COc1ccc(-c2n[nH]nc2-c2csc3ccccc23)cc1OC | 35% | 67.2% | 51.7% | 25.2% | 15.7% | 41.6% | 7.11% (active) | 31.9% | 30.7% | 34.7% | 41.5% | 9.48% (active) | 56.9% | 35.6% | 23.5% | 30.2% | 25.9% | -2.39% (active) | 40.1% | 7.35% (active)
10 | CC(C)C1=C[C@@]23CC[C@@H]4[C@](C)(CCC[C@@]4(C)C(=O)N4CCCNCC4)[C@H]2C[C@@H]1[C@H]1C(=O)CCC(=O)[C@H]13 | 96.4% | 101% | 106% | 97.3% | 104% | 101% | 91.5% | 101% | 104% | 134% | 114% | 93.5% | 99.9% | 109% | 104% | 97.8% | 93.7% | 93.7% | 106% | 93%
11 | Cc1ccccc1COc1ccc(-c2ccnn2-c2ccc(Cl)cc2)cc1 | 76.6% | 70.3% | 96.9% | 49.3% | 58.3% | 74.2% | 29.1% | 49.6% | 82.8% | 71.2% | 88.1% | 13.7% | 67.2% | 84.2% | 60.3% | 80.5% | 53.1% | 71.8% | 75.7% | 39%
12 | N#Cc1c(N)n(CCNC(=O)c2ccccc2)c2nc3ccccc3nc12 | 103% | 97.2% | 121% | 111% | 117% | -17.4% (active) | 84.2% | 105% | 92% | 115% | 134% | 87.8% | 120% | 112% | – | 106% | 121% | 121% | 97.9% | 112%
13 | O=C(COc1cccc(/C=C2\COc3ccc(Cl)cc3C2=O)c1)c1ccc(Cl)cc1 | 86.1% | 88.1% | 98.2% | 73.7% | 102% | 66.3% | 87.1% | 100% | 98% | 116% | 124% | 13.1% | 77.5% | 67.8% | – | 94.4% | 120% | 87% | 104% | 82.4%
14 | COc1nc2c(c(=O)n1C)CN(Cc1ccccc1)C=N2 | 103% | 109% | 128% | 94.2% | 116% | 21.2% | 95.1% | 87.6% | 103% | 107% | 114% | 93.2% | – | 119% | 109% | 106% | 109% | 116% | 94.9% | 101%
15 | NC(=NC1C2CC3CC(C2)CC1C3)Nc1ccc(I)cc1 (centres undefined) | 15.4% | 84.7% | 15.7% | 12.9% | 55.2% | 31.1% | 42.4% | 26.1% | 61% | -70.3% (active) | 20.4% | – | -17% (active) | 41.8% | 85.8% | 40.7% | 10.7% | 32% | 0.379% (active) | –
16 | COc1cccc2c1C(=O)c1c(O)c3c(c(O)c1C2=O)C[C@](O)(C(=O)CO)C[C@H]3O[C@@H]1C[C@@H](NC(=O)CCCN(C)C2(c3ccc(F)cc3)CC3CCC2C3)[C@H](O)[C@@H](C)O1 (some centres undefined) | -59.7% (active) | 65.2% | 49.1% | 58.5% | -86.8% (active) | 48.7% | -82.7% (active) | -80.1% (active) | -94.2% (active) | -76.2% (active) | -48.4% (active) | – | -83.2% (active) | -76.4% (active) | -95.8% (active) | -82.4% (active) | -92.9% (active) | -81.6% (active) | -26.9% (active) | -86.8% (active)

Reference: PubChem BioAssay (NCI)
